Laboratory results published in the supplement of paper PMC10849652.
Targets with a hit are over-represented here; the source holds about 8,800 in all. About 0.5% of all pairs of compound and target were hits.

Columns and labels:
Assay in all cases: log2 fold change, soluble protein after heating vs DMSO (PISA); higher = thermal stabilisation; K562 lysate, 10 uM; active = over 0.2 and 3.5 SD of the protein, either way, in both replicates (recomputed)
[1] = compound: C#Cc1cccc(Nc2ncnc3cc(OCCOC)c(OCCOC)cc23)c1 [erlotinib]
Method in brief: (§1)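 Dounce homogenisation of K562 pellets in PBS pH 7.4 with 1 mM MgCl2 produced a crude extract, used at 1 mg/mL protein. Exposure to 10 μM compound lasted 30 min, and aliquots were then heated for 3 min across 48°C-58°C, pooled and brought to 0.5% NP-40 at 4°C. The supernatant after 21,000xg for 90 min was quantified by TMTpro 16plex LC-MS/MS with channel sums equalised. Duplicate values are given as log-two fold change in thermal stability relative to solvent controls.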

[2] = compound: C/C(=N\NC(=O)C1=CC(=CC=C1)S(=O)(=O)N2CCOCC2)/C3=C(C=CC(=C3)Cl)O
Method in brief: as §1

[3] = compound: C1=CC(=CC=C1C2=NC3=C(N2)C=C(C=C3)C(=O)N)OC4=CC=C(C=C4)Cl
Method in brief: as §1

[4] = compound: C1=CC2=C(C=CC(=C2)/C=C\3/C(=O)NC(=NCC4=CC=CS4)S3)N=C1
Method in brief: as §1

[5] = compound: C1=CC2=NC=CN=C2C=C1/C=C/3\C(=O)NC(=O)S3
Method in brief: as §1

[6] = compound: C1=CC=C(C=C1)C2=NC(=C(N2)C3=CC=NC=C3)C4=CC(=C(C=C4)Cl)O
Method in brief: as §1

[7] = compound: C1=CC=C2C(=C1)C3=NNC4=CC=CC(=C43)C2=O
Method in brief: as §1

[8] = compound: C1CCN(C1)C(=O)NC2=CC=CC(=C2)NC3=NC=C(C(=N3)NCCC4=CN=CN4)Br
Method in brief: as §1

[9] = compound: C1CN(CCC1(CC2=CC=C(C=C2)Cl)N)C3=NC=NC4=C3C=CN4
Method in brief: as §1

[10] = compound: C1COCCN1CCN2C3=CC=CC=C3N=C2NC(=O)C4=CC(=CC=C4)[N+](=O)[O-] [IRAK-1-4 Inhibitor I]
Method in brief: as §1

[11] = compound: C=CC(=O)N1CCC[C@@H](n2nc(-c3ccc(Oc4ccccc4)cc3)c3c(N)ncnc32)C1 [ibrutinib]
Method in brief: as §1

[12] = compound: CC(=O)c1cnc2ccc(-c3cc(Cl)c(O)c(Cl)c3)nc2c1N[C@H]1CC[C@H](CN(C)C)CC1
Method in brief: as §1

[13] = compound: CC(C)(C)Cn1c(N)nc2ccc(-c3[nH]c(C(C)(C)C)nc3-c3ccc(F)cc3)nc21 [ralimetinib]
Method in brief: as §1

[14] = compound: CC(C)(O)CC(=O)NCCn1ccc2ncnc(Nc3ccc(Oc4cccc(C(F)(F)F)c4)c(Cl)c3)c21
Method in brief: as §1

[15] = compound: CC(C)C1=C2N=C(C=C(N2N=C1)NCC3=CC=CC=C3)NCCCCCCN
Method in brief: as §1

[16] = compound: CC1=C(C(CC(=O)N1)C2=CC=C(C=C2)C(F)(F)F)C(=O)NC3=C(C=C4C(=C3)C=NN4)F
Method in brief: as §1

[17] = compound: CC1=C(C2=C(C=C1)C(=O)C3=CC=CC=C3N2CCCN)C
Method in brief: as §1

[18] = compound: CC1=C(C=C(C=C1)NC(=O)C2=CC(=CC=C2)C(C)(C)C#N)NC3=CC4=C(C=C3)N=CN(C4=O)C
Method in brief: as §1

[19] = compound: CC1=C(C=C(C=C1)NC(=O)C2=CC(=CC=C2)N(C)C)NC(=O)C3=CC=C(C=C3)O
Method in brief: as §1

[20] = compound: CC1=CC=C(C=C1)SC2=C3C=C(SC3=CN=C2)C(=O)N
Method in brief: as §1

Measured: log2 fold change

VPS41 (UniProt P49754)
UniProt P49754, sequence (P49754 whole entry, looked up): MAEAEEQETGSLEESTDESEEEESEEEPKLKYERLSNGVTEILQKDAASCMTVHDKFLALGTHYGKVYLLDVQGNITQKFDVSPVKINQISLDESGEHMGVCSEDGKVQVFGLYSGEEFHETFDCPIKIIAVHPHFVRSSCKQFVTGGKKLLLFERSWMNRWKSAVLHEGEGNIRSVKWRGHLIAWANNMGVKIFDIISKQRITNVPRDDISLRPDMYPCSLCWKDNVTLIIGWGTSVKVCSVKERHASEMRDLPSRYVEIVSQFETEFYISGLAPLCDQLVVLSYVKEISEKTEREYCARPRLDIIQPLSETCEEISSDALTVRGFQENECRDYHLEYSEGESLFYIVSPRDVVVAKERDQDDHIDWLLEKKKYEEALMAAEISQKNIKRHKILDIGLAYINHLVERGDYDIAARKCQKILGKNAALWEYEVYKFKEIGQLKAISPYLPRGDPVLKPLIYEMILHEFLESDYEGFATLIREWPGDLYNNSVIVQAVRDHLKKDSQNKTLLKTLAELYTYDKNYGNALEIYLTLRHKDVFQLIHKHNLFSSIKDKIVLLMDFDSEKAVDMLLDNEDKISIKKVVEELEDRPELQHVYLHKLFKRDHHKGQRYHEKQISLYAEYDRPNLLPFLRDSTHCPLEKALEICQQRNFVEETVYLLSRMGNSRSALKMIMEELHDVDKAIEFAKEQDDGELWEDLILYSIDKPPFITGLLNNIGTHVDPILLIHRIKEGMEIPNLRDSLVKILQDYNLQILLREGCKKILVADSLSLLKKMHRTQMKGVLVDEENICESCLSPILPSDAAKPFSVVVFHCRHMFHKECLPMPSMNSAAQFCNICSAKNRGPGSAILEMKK
inactive: [1] 0.032 | [2] 0.073 | [3] -0.029 | [4] 0.062 | [5] -0.003 | [6] 0.036 | [7] -0.033 | [8] -0.025 | [9] 0.049 | [10] -0.008 | [11] -0.019 | [12] 0.007 | [13] 0.015 | [14] 0.016 | [15] 0.003 | [16] 0.024 | [17] 0.014 | [18] 0.005 | [19] 0.047 | [20] 0.013

UNC13D (UniProt Q70J99)
UniProt Q70J99, sequence (Q70J99 whole entry, looked up): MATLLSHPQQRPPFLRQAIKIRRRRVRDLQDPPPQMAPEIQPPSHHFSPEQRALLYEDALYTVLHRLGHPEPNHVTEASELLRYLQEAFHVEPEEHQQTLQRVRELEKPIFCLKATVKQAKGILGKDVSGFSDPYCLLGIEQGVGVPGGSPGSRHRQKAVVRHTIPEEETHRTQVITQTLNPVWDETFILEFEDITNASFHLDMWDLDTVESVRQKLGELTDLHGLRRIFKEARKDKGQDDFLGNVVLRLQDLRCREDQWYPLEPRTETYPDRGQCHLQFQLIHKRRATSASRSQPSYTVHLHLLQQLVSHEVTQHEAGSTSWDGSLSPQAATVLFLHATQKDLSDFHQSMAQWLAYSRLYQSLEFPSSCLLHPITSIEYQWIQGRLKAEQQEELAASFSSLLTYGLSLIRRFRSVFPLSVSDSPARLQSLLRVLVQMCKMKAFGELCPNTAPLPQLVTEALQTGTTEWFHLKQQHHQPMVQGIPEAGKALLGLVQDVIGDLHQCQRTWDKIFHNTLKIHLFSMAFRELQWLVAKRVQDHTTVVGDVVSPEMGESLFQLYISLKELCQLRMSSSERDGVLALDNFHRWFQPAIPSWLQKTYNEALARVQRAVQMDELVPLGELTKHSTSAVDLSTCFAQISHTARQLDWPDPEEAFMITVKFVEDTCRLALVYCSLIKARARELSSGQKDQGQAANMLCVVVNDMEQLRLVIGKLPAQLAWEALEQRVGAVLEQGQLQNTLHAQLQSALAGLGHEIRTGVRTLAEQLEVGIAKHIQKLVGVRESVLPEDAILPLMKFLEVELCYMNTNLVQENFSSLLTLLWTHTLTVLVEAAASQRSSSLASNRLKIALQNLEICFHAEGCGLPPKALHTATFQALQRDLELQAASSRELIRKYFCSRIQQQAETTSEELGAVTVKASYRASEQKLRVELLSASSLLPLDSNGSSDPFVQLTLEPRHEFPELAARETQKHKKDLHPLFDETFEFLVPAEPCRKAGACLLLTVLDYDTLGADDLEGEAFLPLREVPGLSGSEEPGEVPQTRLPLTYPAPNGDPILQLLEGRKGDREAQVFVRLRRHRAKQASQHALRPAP
inactive: [1] 0.019 | [2] 0.023 | [3] -0.049 | [4] 0.02 | [5] 0.025 | [6] -0.007 | [7] -0.009 | [8] 0.005 | [9] 0.013 | [10] 0.022 | [11] -0.043 | [12] -0.005 | [13] 0.031 | [14] -0.014 | [15] 0.018 | [16] 0.016 | [17] 0.015 | [18] 0.012 | [19] 0.025 | [20] -0.015

WRNIP1 (UniProt Q96S55)
inactive: [1] 0.019 | [2] -0.128 | [3] -0.014 | [4] -0.024 | [5] -0.005 | [6] 0.003 | [7] -0.064 | [8] 0.028 | [9] 0.023 | [10] -0.05 | [11] 0.025 | [12] 0.026 | [13] 0.051 | [14] 0.026 | [15] 0.001 | [16] 0.045 | [17] 0.013 | [18] -0.023 | [19] -0.003 | [20] -0.023

WEE1 (UniProt P30291)
inactive: [1] 0.079 | [2] -0.014 | [3] -0.091 | [4] -0.051 | [5] 0.019 | [6] 0.01 | [7] -0.006 | [8] -0.07 | [9] 0.021 | [10] 0.056 | [11] -0.028 | [12] 0.139 | [13] -0.017 | [14] -0.062 | [15] -0.031 | [16] -0.032 | [17] -0.012 | [18] 0.023 | [19] -0.105 | [20] -0.038

WDHD1 (UniProt O75717)
inactive: [1] 0.013 | [2] 0.025 | [3] -0.004 | [4] 0.019 | [5] 0.002 | [6] 0.006 | [7] -0.005 | [8] 0 | [9] 0.025 | [10] -0.017 | [11] 0.024 | [12] -0.002 | [13] 0.005 | [14] -0.01 | [15] -0.027 | [16] 0.007 | [17] -0.002 | [18] -0.002 | [19] 0.016 | [20] -0.005

YDJC (UniProt A8MPS7)
inactive: [1] -0.083 | [2] 0.036 | [3] -0.011 | [4] -0.012 | [5] -0.01 | [6] 0.029 | [7] -0.065 | [8] -0.034 | [9] 0.029 | [10] -0.023 | [11] 0.024 | [12] 0.023 | [13] -0.015 | [14] -0.064 | [15] -0.028 | [16] 0.052 | [17] -0.034 | [18] 0.011 | [19] 0.022 | [20] 0.021

VPS35L (UniProt Q7Z3J2)
inactive: [1] 0.005 | [2] -0.016 | [3] -0.028 | [4] -0.001 | [5] 0.002 | [6] 0.006 | [7] -0.038 | [8] -0.028 | [9] 0.006 | [10] 0.04 | [11] 0.011 | [12] 0.023 | [13] -0.003 | [14] -0.032 | [15] 0.003 | [16] 0.007 | [17] 0.018 | [18] -0.021 | [19] 0.009 | [20] -0.005

ZNF318 (UniProt Q5VUA4)
UniProt Q5VUA4, sequence (Q5VUA4 whole entry, looked up): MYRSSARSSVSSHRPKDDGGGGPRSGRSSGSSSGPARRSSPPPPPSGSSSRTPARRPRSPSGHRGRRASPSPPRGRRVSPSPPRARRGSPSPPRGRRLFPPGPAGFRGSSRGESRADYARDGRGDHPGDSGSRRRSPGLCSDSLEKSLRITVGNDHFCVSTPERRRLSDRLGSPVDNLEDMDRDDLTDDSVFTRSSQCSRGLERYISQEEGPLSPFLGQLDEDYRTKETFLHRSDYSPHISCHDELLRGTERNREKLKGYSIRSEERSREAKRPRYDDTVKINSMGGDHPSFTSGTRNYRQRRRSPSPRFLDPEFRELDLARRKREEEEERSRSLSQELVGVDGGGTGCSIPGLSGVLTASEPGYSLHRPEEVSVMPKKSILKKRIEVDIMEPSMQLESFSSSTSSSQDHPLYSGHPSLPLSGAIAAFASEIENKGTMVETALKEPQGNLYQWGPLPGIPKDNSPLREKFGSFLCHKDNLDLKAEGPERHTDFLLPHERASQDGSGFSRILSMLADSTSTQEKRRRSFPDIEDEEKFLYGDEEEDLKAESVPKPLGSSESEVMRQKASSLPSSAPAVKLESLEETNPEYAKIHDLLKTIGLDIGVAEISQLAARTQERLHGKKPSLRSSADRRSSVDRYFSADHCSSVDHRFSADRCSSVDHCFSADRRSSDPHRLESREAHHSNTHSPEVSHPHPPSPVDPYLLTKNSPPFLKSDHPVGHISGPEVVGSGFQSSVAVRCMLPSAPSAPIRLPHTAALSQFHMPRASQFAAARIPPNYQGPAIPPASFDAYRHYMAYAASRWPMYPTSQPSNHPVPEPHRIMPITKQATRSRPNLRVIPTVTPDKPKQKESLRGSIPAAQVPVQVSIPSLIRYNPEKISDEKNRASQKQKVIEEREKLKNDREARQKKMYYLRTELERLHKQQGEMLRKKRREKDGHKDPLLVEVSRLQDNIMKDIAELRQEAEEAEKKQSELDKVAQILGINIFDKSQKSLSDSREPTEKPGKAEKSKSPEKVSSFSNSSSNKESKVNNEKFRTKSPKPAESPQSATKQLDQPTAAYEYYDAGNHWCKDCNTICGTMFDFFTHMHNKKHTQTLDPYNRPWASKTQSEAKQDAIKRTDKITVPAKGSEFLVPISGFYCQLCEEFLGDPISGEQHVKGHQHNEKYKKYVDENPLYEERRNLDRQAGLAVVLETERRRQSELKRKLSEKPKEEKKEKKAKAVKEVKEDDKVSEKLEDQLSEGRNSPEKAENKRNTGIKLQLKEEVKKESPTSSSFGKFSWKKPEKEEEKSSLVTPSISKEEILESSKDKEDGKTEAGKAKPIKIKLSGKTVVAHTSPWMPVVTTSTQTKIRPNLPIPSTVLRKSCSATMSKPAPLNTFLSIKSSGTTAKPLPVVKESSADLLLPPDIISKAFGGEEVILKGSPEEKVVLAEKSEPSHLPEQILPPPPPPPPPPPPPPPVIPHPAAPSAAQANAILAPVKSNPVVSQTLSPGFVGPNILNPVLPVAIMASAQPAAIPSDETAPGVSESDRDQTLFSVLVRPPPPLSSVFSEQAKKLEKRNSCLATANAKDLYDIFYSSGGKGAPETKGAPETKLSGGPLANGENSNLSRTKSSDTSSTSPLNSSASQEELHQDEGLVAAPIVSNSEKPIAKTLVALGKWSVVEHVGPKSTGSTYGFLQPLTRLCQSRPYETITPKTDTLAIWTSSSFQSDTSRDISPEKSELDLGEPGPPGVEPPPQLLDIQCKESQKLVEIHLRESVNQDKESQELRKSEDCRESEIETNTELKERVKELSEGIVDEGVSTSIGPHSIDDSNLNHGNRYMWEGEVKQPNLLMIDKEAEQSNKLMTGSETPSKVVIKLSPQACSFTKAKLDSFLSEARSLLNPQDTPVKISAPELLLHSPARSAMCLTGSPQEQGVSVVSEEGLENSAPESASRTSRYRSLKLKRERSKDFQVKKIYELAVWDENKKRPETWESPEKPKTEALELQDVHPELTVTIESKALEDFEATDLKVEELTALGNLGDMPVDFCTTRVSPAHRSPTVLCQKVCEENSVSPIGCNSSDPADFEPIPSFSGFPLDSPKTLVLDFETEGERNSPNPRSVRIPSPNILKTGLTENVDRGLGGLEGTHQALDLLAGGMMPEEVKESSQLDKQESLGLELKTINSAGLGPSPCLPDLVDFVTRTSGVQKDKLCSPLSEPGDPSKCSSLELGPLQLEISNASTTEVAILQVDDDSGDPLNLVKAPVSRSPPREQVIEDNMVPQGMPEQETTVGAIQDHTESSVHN
inactive: [1] 0.026 | [2] -0.033 | [3] -0.054 | [4] -0.015 | [5] -0.078 | [6] 0.003 | [7] 0.004 | [8] 0.023 | [9] 0.004 | [10] 0.012 | [11] 0.022 | [12] -0.043 | [13] 0.029 | [14] -0.06 | [15] 0.014 | [16] 0.023 | [17] 0.038 | [18] -0.036 | [19] 0.046 | [20] 0.083

WDR20 isoform 7 (UniProt Q8TBZ3)
inactive: [1] -0.001 | [2] -0.105 | [3] 0.043 | [4] 0.04 | [5] -0.117 | [6] 0.094 | [7] -0.016 | [8] -0.05 | [9] 0.092 | [10] 0.026 | [11] 0.003 | [12] -0.001 | [13] 0.088 | [14] -0.023 | [15] -0.019 | [16] 0.087 | [17] 0.044 | [18] 0.058 | [19] -0.003 | [20] 0.014

XPO1 (UniProt O14980)
inactive: [1] 0.021 | [2] 0.025 | [3] -0.015 | [4] 0.017 | [5] 0.026 | [6] -0.031 | [7] -0.045 | [8] -0.005 | [9] 0.033 | [10] 0.016 | [11] -0.01 | [12] 0.008 | [13] 0.029 | [14] -0.037 | [15] -0.01 | [16] -0.007 | [17] 0.035 | [18] -0.004 | [19] 0.02 | [20] 0.019

VASP (UniProt P50552)
UniProt P50552, sequence (P50552 whole entry, looked up): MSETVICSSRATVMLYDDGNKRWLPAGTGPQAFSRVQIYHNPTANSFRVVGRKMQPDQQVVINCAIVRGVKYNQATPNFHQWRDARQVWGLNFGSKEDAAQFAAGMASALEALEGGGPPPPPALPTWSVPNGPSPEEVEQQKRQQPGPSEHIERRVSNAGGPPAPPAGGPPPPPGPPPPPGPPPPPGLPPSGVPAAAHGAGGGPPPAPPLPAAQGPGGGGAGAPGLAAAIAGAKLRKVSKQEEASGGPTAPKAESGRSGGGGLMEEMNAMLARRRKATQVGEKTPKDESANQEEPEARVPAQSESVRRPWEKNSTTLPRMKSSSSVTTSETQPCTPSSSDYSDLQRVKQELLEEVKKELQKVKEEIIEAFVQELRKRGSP
inactive: [1] 0.001 | [2] -0.028 | [3] 0.017 | [4] -0.006 | [5] -0.035 | [6] -0.003 | [7] -0.02 | [8] -0.006 | [9] 0.035 | [10] 0.014 | [11] -0.002 | [12] 0.002 | [13] -0.003 | [14] -0.018 | [15] -0.009 | [16] -0.007 | [17] 0.038 | [18] 0.014 | [19] -0.014 | [20] 0.01

VPS54 (UniProt Q9P1Q0)
inactive: [1] -0.018 | [2] -0.061 | [3] 0.059 | [4] -0.117 | [5] 0.213 | [6] -0.044 | [7] -0.114 | [8] -0.019 | [9] -0.079 | [10] 0.036 | [11] 0.048 | [12] -0.059 | [13] -0.122 | [14] -0.267 | [15] -0.004 | [16] 0.038 | [17] 0.04 | [18] 0.144 | [19] 0.066 | [20] -0.037

WDR77 (UniProt Q9BQA1)
UniProt Q9BQA1, sequence (Q9BQA1 whole entry, looked up): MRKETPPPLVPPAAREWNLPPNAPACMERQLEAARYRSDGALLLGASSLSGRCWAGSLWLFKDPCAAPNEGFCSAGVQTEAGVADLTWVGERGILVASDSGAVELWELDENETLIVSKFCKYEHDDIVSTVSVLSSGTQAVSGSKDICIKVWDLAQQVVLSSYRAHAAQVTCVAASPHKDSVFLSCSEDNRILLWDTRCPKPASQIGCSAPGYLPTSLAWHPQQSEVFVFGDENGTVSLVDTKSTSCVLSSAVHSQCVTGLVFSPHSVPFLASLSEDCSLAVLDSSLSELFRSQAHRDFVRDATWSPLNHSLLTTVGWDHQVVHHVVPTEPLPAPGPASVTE
inactive: [1] -0.008 | [2] -0.073 | [3] -0.018 | [4] 0.025 | [5] -0.021 | [6] -0.009 | [7] 0.011 | [8] 0.004 | [9] 0.014 | [10] 0.002 | [11] 0.016 | [12] 0.022 | [13] 0.031 | [14] 0.024 | [15] -0.012 | [16] -0.022 | [17] -0.004 | [18] 0.007 | [19] -0.01 | [20] 0.032

VAMP2 (UniProt P63027)
UniProt P63027, sequence (P63027 whole entry, looked up): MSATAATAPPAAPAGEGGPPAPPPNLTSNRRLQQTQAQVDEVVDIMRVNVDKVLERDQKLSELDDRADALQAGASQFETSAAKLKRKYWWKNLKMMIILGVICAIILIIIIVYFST
inactive: [1] -0.083 | [2] 0.055 | [3] -0.024 | [4] -0.063 | [5] 0.063 | [6] -0.082 | [7] -0.037 | [8] 0.081 | [9] -0.009 | [10] -0.033 | [11] -0.039 | [12] -0.027 | [13] 0.002 | [14] -0.006 | [15] -0.036 | [16] -0.069 | [17] -0.01 | [18] -0.048 | [19] 0.047 | [20] 0.035

XPO5 (UniProt Q9HAV4)
inactive: [1] 0.026 | [2] 0.024 | [3] -0.02 | [4] 0.005 | [5] 0 | [6] -0.003 | [7] -0.044 | [8] 0.008 | [9] 0.035 | [10] -0.015 | [11] -0.041 | [12] 0.003 | [13] 0 | [14] -0.043 | [15] -0.039 | [16] -0.014 | [17] -0.01 | [18] -0.004 | [19] 0.043 | [20] -0.01

ZMYM1 (UniProt Q5SVZ6)
inactive: [1] -0.041 | [2] -0.027 | [3] -0.002 | [4] 0.021 | [5] 0.007 | [6] -0.036 | [7] 0.041 | [8] 0.043 | [9] 0.025 | [10] -0.008 | [11] -0.04 | [12] 0.012 | [13] 0.02 | [14] 0.016 | [15] -0.022 | [16] -0.049 | [17] -0.008 | [18] 0.001 | [19] -0.007 | [20] -0.011
